In all, about 2,300 compounds went through this assay and about 1,000 (43%) were called active. The set was probably picked from earlier hits. Only a sample is shown. A number with no mark means an inactive call.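 The calls were made as follows: active = compounds inhibiting the enzyme by at least 50% at 15 µM in any one of the replicates; inactive = the rest.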
Each molecule was assayed against Fatty acid synthase (Homo sapiens) (UniProt P49327) (assay: inhibition of human FAS-TE enzyme activity – biochemical, fluorescence intensity, single concentration, confirmation (AID 624325;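 also: 0% = enzyme with DMSO only and 100% = wells lacking enzyme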)). Details: recombinant FAS-TE, OMFH fluorogenic substrate, at 15 µM, hits give high values.
Sequence of Fatty acid synthase (Homo sapiens) (P49327 whole entry, looked up): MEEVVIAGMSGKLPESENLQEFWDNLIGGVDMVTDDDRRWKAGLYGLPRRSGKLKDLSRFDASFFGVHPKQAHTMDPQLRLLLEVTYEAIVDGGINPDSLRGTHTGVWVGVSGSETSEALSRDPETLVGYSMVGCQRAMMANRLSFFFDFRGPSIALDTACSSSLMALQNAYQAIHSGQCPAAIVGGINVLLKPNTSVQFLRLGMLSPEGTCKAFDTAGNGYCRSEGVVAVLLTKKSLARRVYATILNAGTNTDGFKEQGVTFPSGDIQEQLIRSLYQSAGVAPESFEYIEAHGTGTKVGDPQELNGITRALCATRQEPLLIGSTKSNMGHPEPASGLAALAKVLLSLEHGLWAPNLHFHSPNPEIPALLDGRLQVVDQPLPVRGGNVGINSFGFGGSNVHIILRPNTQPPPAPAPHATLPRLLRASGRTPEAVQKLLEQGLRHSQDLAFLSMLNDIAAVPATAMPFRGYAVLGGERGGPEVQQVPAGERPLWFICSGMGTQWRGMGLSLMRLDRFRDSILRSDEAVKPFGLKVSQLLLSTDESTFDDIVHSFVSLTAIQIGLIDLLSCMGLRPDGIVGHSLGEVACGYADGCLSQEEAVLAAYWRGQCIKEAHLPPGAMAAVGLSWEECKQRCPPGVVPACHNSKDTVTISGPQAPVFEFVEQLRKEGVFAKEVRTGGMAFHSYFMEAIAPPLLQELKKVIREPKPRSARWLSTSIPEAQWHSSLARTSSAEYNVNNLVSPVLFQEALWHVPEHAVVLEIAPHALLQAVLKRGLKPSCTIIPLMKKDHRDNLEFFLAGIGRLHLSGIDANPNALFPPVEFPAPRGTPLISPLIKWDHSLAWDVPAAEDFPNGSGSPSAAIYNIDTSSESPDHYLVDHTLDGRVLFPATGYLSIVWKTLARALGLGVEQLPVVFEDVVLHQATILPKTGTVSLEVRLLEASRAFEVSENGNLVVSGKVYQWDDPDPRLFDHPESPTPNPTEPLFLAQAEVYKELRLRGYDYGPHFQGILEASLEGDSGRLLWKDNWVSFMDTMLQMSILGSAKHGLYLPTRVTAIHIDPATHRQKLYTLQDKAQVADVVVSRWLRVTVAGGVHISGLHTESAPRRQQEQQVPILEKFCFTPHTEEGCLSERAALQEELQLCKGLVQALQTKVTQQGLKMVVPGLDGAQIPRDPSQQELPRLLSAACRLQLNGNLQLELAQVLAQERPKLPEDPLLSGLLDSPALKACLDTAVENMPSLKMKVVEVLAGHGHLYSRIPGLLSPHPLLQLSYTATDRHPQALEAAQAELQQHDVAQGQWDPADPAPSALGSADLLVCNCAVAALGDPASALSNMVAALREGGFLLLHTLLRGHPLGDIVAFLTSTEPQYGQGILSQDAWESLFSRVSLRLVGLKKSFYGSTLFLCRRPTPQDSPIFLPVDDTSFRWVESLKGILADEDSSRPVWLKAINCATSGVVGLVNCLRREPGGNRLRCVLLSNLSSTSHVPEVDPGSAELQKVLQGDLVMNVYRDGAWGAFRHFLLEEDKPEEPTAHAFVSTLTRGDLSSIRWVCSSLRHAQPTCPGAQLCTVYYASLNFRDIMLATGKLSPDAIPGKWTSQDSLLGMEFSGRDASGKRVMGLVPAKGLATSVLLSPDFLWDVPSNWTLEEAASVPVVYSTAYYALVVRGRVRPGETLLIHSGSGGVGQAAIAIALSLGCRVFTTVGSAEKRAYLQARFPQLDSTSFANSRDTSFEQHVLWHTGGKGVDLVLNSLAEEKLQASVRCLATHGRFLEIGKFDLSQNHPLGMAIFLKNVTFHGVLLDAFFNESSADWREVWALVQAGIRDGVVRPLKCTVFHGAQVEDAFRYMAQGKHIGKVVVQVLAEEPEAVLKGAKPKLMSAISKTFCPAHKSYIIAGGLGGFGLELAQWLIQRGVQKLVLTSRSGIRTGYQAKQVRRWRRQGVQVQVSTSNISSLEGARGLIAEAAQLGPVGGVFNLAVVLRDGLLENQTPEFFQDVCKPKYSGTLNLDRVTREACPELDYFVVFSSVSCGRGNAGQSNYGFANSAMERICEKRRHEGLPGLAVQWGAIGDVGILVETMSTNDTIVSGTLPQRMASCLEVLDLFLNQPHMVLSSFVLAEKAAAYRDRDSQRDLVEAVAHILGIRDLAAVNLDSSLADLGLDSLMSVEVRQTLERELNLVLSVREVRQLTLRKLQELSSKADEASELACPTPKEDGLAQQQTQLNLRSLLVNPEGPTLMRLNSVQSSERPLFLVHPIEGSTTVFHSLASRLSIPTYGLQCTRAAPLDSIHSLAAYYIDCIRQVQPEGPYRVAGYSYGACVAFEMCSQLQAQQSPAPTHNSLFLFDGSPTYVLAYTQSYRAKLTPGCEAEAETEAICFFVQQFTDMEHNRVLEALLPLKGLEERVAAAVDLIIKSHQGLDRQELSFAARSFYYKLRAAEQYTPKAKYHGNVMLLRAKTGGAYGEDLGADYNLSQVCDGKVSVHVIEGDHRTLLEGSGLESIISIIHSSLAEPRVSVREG

| Structure (SMILES) | inhibition |
| --- | --- |
| O=C(Nc1nnc(SCc2ccccc2Cl)s1)c1cccc([N+](=O)[O-])c1 | 51.7% (active) |
| O=C(c1ccc(Cl)c([N+](=O)[O-])c1)N1CCN(c2ccccc2)CC1 | 58.3% (active) |
| Cc1sc2nc(-c3ccccc3F)oc(=O)c2c1C | 6.55% |
| O=S(=O)(Nc1cccc(-n2cnnn2)c1)c1cnc(Cl)c(Cl)c1 | 68% (active) |
| O=C1NC(Cc2ccccc2)c2nc3ccc(Br)cc3c(=O)n2-c2cc3ccccc3cc21 (stereo not given) | 30.7% |
| C/C(=N\Nc1nc(N2CCOCC2)nc(N2CCOCC2)n1)c1ccc([N+](=O)[O-])cc1 | 41.8% (active) |
| COc1ccc(S(=O)(=O)N2CCCCC2)cc1NC(=O)c1cc([N+](=O)[O-])ccc1N1CCOCC1 | 25.8% |
| Cc1ccc(S(=O)(=O)N2CC[C@H]3[C@@H](C2)C(=O)C[C@@H](c2ccccc2)N3S(=O)(=O)c2ccc(C)cc2)cc1 | 13.8% |
| O=C(NCCC1=CCCCC1)c1ccc(Cl)c([N+](=O)[O-])c1 | 61.2% (active) |
| O=C(Nc1ccc(C(F)(F)F)cc1)c1cccc(-n2cnnn2)c1 | 65.5% (active) |
| COc1ccc2nc(Nc3nc4cc5c(cc4s3)OCCO5)sc2c1 | 17.9% |
| O=C(NCc1ccco1)/C(=C\c1cccc([N+](=O)[O-])c1)NC(=O)c1ccco1 | 71.9% (active) |
| O=C(Nc1ccccc1)c1nnsc1S(=O)(=O)c1ccc(Cl)cc1 | 72.3% (active) |
| O=C(Nc1cccc([N+](=O)[O-])c1)N1CCc2ccccc2C1 | 65.8% (active) |
| Cc1ccc(C(=O)N/C(=C\c2cn(S(=O)(=O)N(C)C)c3ccccc23)C(=O)N2CCCC2)cc1 | 88.2% (active) |
| CCCCCCCCCCCCN1[C@@H](CC(C)=O)c2cc(F)cc(F)c2S1(=O)=O | 9.68% |
| O=C(C[C@H]1C[C@H](C(=O)N2CCOCC2)[C@@]2(CCC3CCCC3)c3[nH]c4ccc(Cl)cc4c3CCN2C1=O)NCc1ccco1 | 27.4% |
| CC(=O)c1sc(N/N=C/c2ccc(C(C)C)cc2)nc1C | 19.8% |
| CC(C=Cc1ccccc1)=NNS(=O)(=O)c1ccc([N+](=O)[O-])cc1 | 71.2% (active) |
| Cc1ccc(N2C(=O)C3N=NN(CC(=O)N4N=C(c5cccc6ccccc56)CC4c4ccccc4)C3C2=O)cc1 (stereo not given) | 10.8% |

From PubChem BioAssay AID624325 (Sanford-Burnham Center for Chemical Genomics, 2012)
